The campaign covered roughly 370,000 compounds. About 3,800 (1%) were called active. The sample holds actives, similar compounds and a random draw of the others, so the mix is not that of the screen. Cut-off read from the data, not from the text of the source: active = activation above about 7.8%; inactive = the rest.

This assay in a line: SMARCA2 (BRM) function activators, primary screen, cell-based, luminescence, high throughput (AID 652017).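 Note: 0% = vehicle wells and 100% = reference activator wells.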 The conditions noted are these: MG213 cells, MMTV-luciferase reporter, dexamethasone, overnight; at 9.1 µM; hits give high values.
With `Cc1ccc(S(=O)(=O)N(CC(=O)Nc2cccc([N+](=O)[O-])c2)Cc2ccc(Cl)cc2)cc1`, the activation is -2.5% (inactive).
Regarding `COC(=O)C1CN(Cc2cn(Cc3ccc(F)cc3)nn2)CCS(=O)(=O)N1Cc1ccc(Cl)cc1` (centres undefined), the activation is -3.03% (inactive).
As to `O=C(Nc1cccc(Cl)c1)OC1CC2CC1[C@H]1CCCCN1[C@H]2Cc1ccccc1` (some centres undefined), the activation was -2.01% (inactive).
For the molecule `O=C(CSc1nc2sc3c(c2c(=O)n1-c1ccccc1)CCCC3)NN=Cc1ccc(OCc2ccccc2)cc1`, the activation was -2.96% (inactive).
Consider `O=S1(=O)c2ccc(Br)cc2OC[C@H](Cc2ccccc2)N1Cc1cn(Cc2ccccc2)nn1`, for which the activation was -4.73% (inactive).
With `COCCOC1CCN(C(=O)c2ccc(OC)c(OC3CCN(C(C)C)CC3)c2)CC1` the figure was -1.95% (inactive).
Regarding `COC(=O)C1CN(CCc2ccccc2)CCS(=O)(=O)N1Cc1ccc(F)cc1` (centres undefined), the activation was 0.54% (inactive).
For `CC(C)CCNC(=O)c1ccc2c(Cl)c3c(nc2c1)CCC3`, the activation is 10.7% (active).
On to `COc1cccc(CNC(=O)CNS(=O)(=O)c2ccc3nc(C)sc3c2)c1OC`, for which the activation was -2.54% (inactive).
As for `Cc1ccc(-c2c[n+](=O)c3c(n2[O-])CCC3)cc1`, the activation was -3.37% (inactive).
With `Cc1ccc(OCCCCc2c(C)n[nH]c2C)cc1` the figure was -4.25% (inactive); with `Cc1ccc(S(=O)(=O)c2c[nH]c3ccc(Cl)cc3c2=O)cc1`, 10.9% (active).
With `COc1ccc(Cl)cc1C(=O)NNC(=O)c1nc2nc(C)cc(C)n2n1` the figure was -0.45% (inactive); with `COc1ccc(N2CCN(CCNS(=O)(=O)c3ccc(C(C)(C)C)cc3)CC2)cc1`, 3.29% (inactive).
As to `Cn1c(-c2ccc(C(F)(F)F)cc2)cc2onc(-c3ccccc3)c2c1=O`, the activation was 5.26% (inactive).
In the case of `COc1ccc2ccccc2c1CNc1nnnn1C`, the activation is -2.94% (inactive).
On to `Cc1ccccc1NC(=O)C1CCN(c2ncccn2)CC1`, for which the activation was -1.72% (inactive).
With `CN[C@H]1C[C@H]2c3cc(N4CCOCC4)ccc3CCN2C[C@H]1[C@H](C)O` the figure was -3.84% (inactive).
`CCN(CC)CCNC(=O)c1ccc(NC(=O)c2c(F)cccc2Cl)cc1`: the activation was -0.88% (inactive).
To `COc1ccc(S(=O)(=O)N2CCOCC2)cc1NC(=O)Cc1coc2cc(C)ccc12` belongs -0.89% (inactive); to `COC[C@@H]1CCCN1c1ccc2c(c1)O[C@H](C)CCN(C1CC1)S2(=O)=O`, -0.54% (inactive); to `CCCCCCCCNS(=O)(=O)/C=C/c1cc(C)ccc1CNC(=O)OC(C)(C)C`, -5.6% (inactive).
With `O=C(NCC1CCCO1)c1cc2c(s1)CCCC2` (centres undefined), the activation is 10.9% (active).
For `COC(=O)C1CN(CCc2ccccc2)CCS(=O)(=O)N1Cc1cccc(Cl)c1` (centres undefined), the activation is -3.45% (inactive).
In the case of `Cc1ccccc1C(=O)O`, the activation is -3.71% (inactive).
Regarding `Cc1ccc(C)c(C(C)NC(=O)C2CCCO2)c1` (centres undefined), the activation is -1.74% (inactive).
To `C=C1C(=O)[C@]23C[C@H]1CCC2[C@@]1(C)C(C[C@@H]3O)[C@](C)(C(=O)O)CC[C@@H]1O` (some centres undefined) belongs 28.1% (active).
Regarding `CCN(CC)CCNC(=O)c1sc2ncn(CC(=O)Nc3ccc(C)c(Cl)c3)c(=O)c2c1C`, the activation was 7.84% (active).
Consider `COc1ccc(CN2CC[C@H]3C=CC[C@@H](C(=O)N4CCOCC4)[C@H]3C2=O)cc1OC`, for which the activation was 1.07% (inactive).
Consider `CCC1CCC/C1=N\NC(=O)c1ccc(Cl)cc1` (centres undefined), for which the activation was 10.3% (active).
Take `CCC(CO)Nc1cccc2c1S(=O)(=O)N(Cc1cn(Cc3ccccc3C(F)(F)F)nn1)Cc1ccccc1O2` (centres undefined): the activation is -1.93% (inactive).
Take `O=C(C1CCCO1)N(Cc1ccccc1)c1ccccc1` (centres undefined): the activation is -1.33% (inactive).
As to `CCN(CC)C(=O)CC[C@@H]1CC[C@]2(CCCN(S(=O)(=O)C3CCCCC3)C2)O1`, the activation is -3.43% (inactive).
Regarding `CCOc1ccc(C(=O)Nc2nccs2)cc1[N+](=O)[O-]`, the activation was 5.63% (inactive).
As for `Cc1cccc(NC(=O)C[C@H]2CC[C@H]3[C@@H](COc4ccc(NC(=O)Nc5ccccc5)cc4C(=O)N3C)O2)c1`, the activation was 2.72% (inactive).
`O=C(Nc1ccccc1)N1CCN(Cc2nc3ccccc3c(=O)[nH]2)CC1`: the activation was -4.04% (inactive).
With `O=C(CSc1ccc(-c2cccs2)nn1)Nc1ccccc1F` the figure was -0.22% (inactive); with `CC1C(=O)Nc2ccccc2N1C(=O)c1c(F)cccc1F` (centres undefined), 0.63% (inactive); with `CCC(C)N(C)C1CCN(C(=S)Nc2ccc(OC)cc2)CC1` (centres undefined), 8.91% (active).
For the molecule `O=C(c1cc(COc2ccc(F)cc2F)on1)N1CCOCC1`, the activation was 2.32% (inactive).
To `COc1ccc(-n2c(SC)nc(O)cc2=O)cc1` belongs -1.4% (inactive).
With `Cc1nc2ccc(NC(=O)N3CCC(c4ccccc4)C3)cc2nc1C` (centres undefined), the activation was -3.22% (inactive).
In the case of `Cc1cc(-n2cnc(-c3cn(C)nc3C)n2)no1`, the activation was 8.03% (active).
To `CCOc1ncccc1C(=O)OCC(=O)N1c2ccccc2CC1C` (centres undefined) belongs -1.56% (inactive); to `CCc1ccccc1N1CN(Cc2ccco2)CNC1=S`, -4.87% (inactive); to `COCC(=O)N[C@@H]1C[C@@H]2O[C@@H](CO)CC[C@@H]2O[C@@H]1CCc1ccc(-c2ccccc2)cc1`, 0.63% (inactive).
For `Cc1c(C(=O)Nc2cccc(-c3nnc4n3CCCCC4)c2)oc2ccccc12`, the activation is -1.34% (inactive).
For the molecule `O=C(c1cc(-c2ccc(O)cc2)on1)N1CCOCC1`, the activation was 10.1% (active).
For the molecule `Cc1ccc(NC(=O)Cc2cccc(F)c2)c(S(=O)(=O)N2CCOCC2)c1`, the activation was -4.77% (inactive).
For the molecule `Fc1ccc(/C=N/Nc2nc(-c3cccnc3)nc3ccccc23)cc1`, the activation was 11.3% (active).
With `O=C(COc1cc(Cl)c(Cl)cc1Cl)NC(=O)NC1CCCC1`, the activation was -2.73% (inactive).
`COc1ccc(-c2cc(C(=O)NC(Cc3c[nH]c4ccccc34)C(=O)O)c(C)o2)cc1OC` (centres undefined): the activation was 3.58% (inactive).
Take `CC(C)Oc1ccc(C(=O)NCC(=O)Nc2ccc3c(c2)CCC3)cc1`: the activation was 5.66% (inactive).
With `Cc1ccc(NC(=O)c2cc(C)nn2-c2ccccc2)c(C)c1` the figure was -4.44% (inactive); with `COCC(C)n1c(SCC(=O)NC2CCCCC2C)nc2ccccc2c1=O` (centres undefined), -2.03% (inactive); with `COc1cc(/C=N/NC(=O)c2ccccc2)ccc1OS(=O)(=O)c1ccccc1`, 11.6% (active).
Consider `Cc1nn(Cc2ccc(F)cc2)c(C)c1NC(=O)c1noc2c1CCc1ccccc1-2`, for which the activation is -4.67% (inactive).
`O=C1NC[C@H](Cc2ccc(O)cc2)N(C[C@@H]2CCCN2C[C@H](Cc2ccccc2)N2C[C@H](Cc3ccccc3)N(CC3CCCCC3)C(=O)C2=O)C1=O`: the activation was -2.98% (inactive).
As for `Cc1nn(C(C)(C)C)c(OC(=O)CC(C)C)c1S(=O)(=O)c1ccccc1`, the activation was -0.75% (inactive).
Regarding `COc1nc(N=C(N)N)nc2c(C)cccc12`, the activation was 5.28% (inactive).
Turning to `C[C@H](NC(=O)c1ccccc1Cl)C(=O)OCCOc1cccc(Cl)c1`, the activation is -0.67% (inactive).
Turning to `CCc1ccc(NC(=O)N2CCc3ccccc3C2)cc1`, the activation was 7.91% (active).
Regarding `Cc1ccc(-n2c(SCC(=O)Nc3ccc(S(=O)(=O)Nc4nccs4)cc3)nnc2-c2ccccn2)cc1`, the activation is -6.25% (inactive).
Turning to `COc1ccc(-c2cc(-c3ccc(N)cc3)nc(N)c2C#N)cc1OC`, the activation was 8.11% (active).
Take `O=C(OCC(=O)c1cccs1)c1ccc([N+](=O)[O-])o1`: the activation is -0.97% (inactive).
With `Cc1ccn(CCC(=O)N2c3ccccc3CC2C)n1` (centres undefined) the figure was -2.39% (inactive).
To `O=C(Nc1ccc2c(c1)[C@@H]1C[C@@H](CC(=O)N3CCCCC3)O[C@@H](CO)[C@@H]1O2)NC1CCCCC1` belongs -1.84% (inactive); to `COc1ccc(C(=O)Nc2sc(C)c(C)c2CN2CCOCC2)cc1`, 8.14% (active).
With `Cc1cc(C)c2nc(N3CCC(C(=O)NCCN4CCOCC4)CC3)sc2c1`, the activation is -1.84% (inactive).
With `COc1cccc(C(=O)Nc2nc3ccc(S(C)(=O)=O)cc3s2)c1` the figure was 8.68% (active); with `O=Cc1ccc(OCc2cn3ccccc3n2)cc1`, -6.54% (inactive).
For the molecule `COC(=O)C[C@H]1CC[C@H]2[C@H](COc3ccc(NC(=O)C4CC4)cc3C(=O)N2C)O1`, the activation was -0.29% (inactive).
In the case of `COc1ccccc1Cn1c(CO)nc2ccccc21`, the activation is -2.13% (inactive).
As for `O=C(Nc1ccc(OC(F)(F)F)cc1)c1ccc2c(c1)no[n+]2[O-]`, the activation was -7.81% (inactive).
`C/C(Cn1nnc2ccccc21)=N\OC(=O)c1cc(F)c(F)cc1Cl`: the activation is -0.31% (inactive).
On to `O=C(c1ccccc1)c1ccc(-c2ccccc2C(=O)NC2CCCCN(Cc3ccc(Cl)cc3)C2=O)cc1` (centres undefined), for which the activation was -0.95% (inactive).
Take `Cc1nnc(NC(=O)CSc2nccn2-c2cccc(C)c2C)s1`: the activation is -0.75% (inactive).
Consider `COC(=O)[C@H](CC(C)C)NS(=O)(=O)c1c(F)cccc1F`, for which the activation was -3.1% (inactive).
With `COc1cc(NC(=O)C2=C(C)OCCS2)c(Cl)cc1C(=O)NCCCN1CCCC(C)C1` (centres undefined) the figure was -0.17% (inactive).
As for `CCOC(=O)[C@]12CCCC=C1N(Cc1ccc(OC)cc1)C(=O)[C@@H]2CC(=O)N1CCOCC1`, the activation was 1.91% (inactive).
As to `O=C(NCc1cccs1)C1CCCN(S(=O)(=O)c2ccc([N+](=O)[O-])cc2)C1` (centres undefined), the activation was 0.22% (inactive).
For the molecule `Fc1ccc(CNc2nc3ccccc3n3nnnc23)cc1`, the activation was 10.3% (active).
For the molecule `Cc1ccc(CN(N=Nc2nonc2N)c2nonc2N)c(C)c1`, the activation was -3.9% (inactive).
Turning to `CC(=O)Cn1ncc(N2CCOCC2)c(Br)c1=O`, the activation was -2.3% (inactive).

These data come from PubChem BioAssay AID652017 (The Scripps Research Institute Molecular Screening Center, 2013).
